# PubChem BioAssay (NCI)
# The panel holds about 83,000 compounds, 20% with a hit somewhere; the sample as a whole holds those more often.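 Treatment: one concentration, 48 hours, 96-well format. Scoring: percent growth, with anything below 10 considered active.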 Unmarked numbers belong to inactive results. The source made the active and inactive calls.
# Legend:
# Experiment in all cases: NCI-60 one-dose screen, 48 h (100 = growth as untreated, 0 = no growth, -100 = all killed)
# Conditions in all cases: 10 µM unless noted
# RPMI-8226 leukemia = system: RPMI-8226 leukemia
# OVCAR-8 ovarian = system: OVCAR-8 ovarian
# OVCAR-5 ovarian = system: OVCAR-5 ovarian
# OVCAR-4 ovarian = system: OVCAR-4 ovarian
# SK-OV-3 ovarian = system: SK-OV-3 ovarian
# OVCAR-3 ovarian = system: OVCAR-3 ovarian
# HS 578T breast = system: HS 578T breast
# NCI/ADR-RES ovarian = system: NCI/ADR-RES ovarian
# IGROV1 ovarian = system: IGROV1 ovarian
Compound,growth (RPMI-8226 leukemia),growth (OVCAR-8 ovarian),growth (OVCAR-5 ovarian) [%],growth (OVCAR-4 ovarian) [%],growth (SK-OV-3 ovarian) [%],growth (OVCAR-3 ovarian),growth (HS 578T breast),growth (NCI/ADR-RES ovarian) [%],growth (IGROV1 ovarian)
O=C(c1ccccc1)C(Cl)C(Cl)c1ccccc1 (centres undefined),-5.33% (active),-1.77% (active),113,41.2,138,2.77% (active),83.7%,80.2,–
O=C(Cc1n[nH]c(=O)c2ccccc12)OCc1c(Cl)cccc1Cl,63.7%,–,95.7,105,113,84.5%,103%,82.4,29.4%
CCNCc1ccncc1,98.8%,103%,112,97.8,94.7,110%,103%,106,111%
CCCCCCOc1ccc(C2(Cl)c3ccccc3N(C)c3ccccc32)cc1,47.5%,38.7%,107,41.3,60.7,32.1%,54.7%,52.3,–
OC1CC2c3ccccc3C1c1ccccc12 (centres undefined),104%,106%,113,100,112,112%,104%,110,–
CC(=O)OC[Si](C)(C)c1ccccc1,110%,101%,108,103,103,112%,103%,112,114%
COc1cc(/C=C2\CCCC3=C2NC(C)=NC3c2cc(OC)c(OC)c(OC)c2)cc(OC)c1OC (centres undefined),-15.1% (active),–,10.8,42.2,43.9,28%,48.6%,14.5,30.7%
Cc1ccccc1C(=O)c1ccccc1C(=O)O,102%,107%,111,114,118,–,106%,108,–
COc1cc(/C=C/C(=O)c2ccc(NC(=O)CN3CCN(c4cc5c(cc4F)c(=O)c(C(=O)O)cn5C4CC4)CC3)cc2)cc(OC)c1OC,-18.8% (active),–,16.9,16.4,33.3,-25.8% (active),76.8%,98.2,-1.19% (active)
Cc1cc(C(=O)O)c(N)c(C)n1,103%,112%,111,102,129,110%,101%,108,–
NC(=O)c1ccc2c(c1)OCO2,106%,108%,113,103,130,107%,98.7%,97,–
O=C(C[N+](=O)[O-])c1ccc(Cl)cc1,100%,116%,110,111,113,113%,–,109,–
CC(Br)C(O)c1cc2c(cc1Br)OCO2 (centres undefined),101%,109%,108,105,118,109%,103%,105,–
CC1Cc2c(N(C)C)ncnc2N(C)c2ccc(Cl)cc21 (centres undefined),31.3%,–,73.8,49.7,46.3,5.13% (active),-1.26% (active),25.9,57.5%
COc1cc2nc(Cl)nc(NCCO)c2cc1OC,98.3%,98.3%,100,102,119,–,104%,112,108%
COc1ccc(/C=C/C(=O)c2ccc(NC(=O)CN3CCN(c4cc5c(cc4F)c(=O)c(C(=O)O)cn5C4CC4)CC3)cc2)cc1,–,99%,105,101,114,118%,94.8%,107,115%
COc1ccc(Cl)cc1NC(N)=S,100%,108%,113,94.8,118,108%,104%,105,–
Cc1nc2scc(-c3ccccc3)n2c(=O)c1CCO,102%,109%,109,93.8,105,–,–,112,98.1%
CC(C)C[C@H](NC(=O)[C@H](Cc1ccccc1)n1ccc(N2CCCCC2)cc1=O)B(O)O,-10.5% (active),–,39.3,39.3,53.9,-29.3% (active),22%,90.3,46.2%
CC(=O)N1Cc2ccccc2C(C)Cc2cc(Cl)ccc21 (centres undefined),105%,109%,99.1,97.9,108,109%,–,117,102%
